# Bioassay records from PubChem.
# NS1 inh = qHTS Assay for Inhibitors of Influenza NS1 Protein Function. Potency, µM (highest dose often 46.1 µM), without a hit: at the top dose activity, positive = more growth. hit rate 0.4% among 270,000; calls by dose curve; note: potency is the fitted concentration of half-maximal effect; actives are rising curves; nearly all actives have a fitted effect of over 50% in size
#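 A cell-based growth assay was used: compounds that relieve NS1-induced slow growth of budding yeast raise OD600. Assay medium was yeast nitrogen base with ammonium sulphate and -URA supplement, pH 6.0, with 2% galactose.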
# Pf growth 96h = Primary qHTS for delayed death inhibitors of the malarial parasite plastid, 96 hour incubation | P. falciparum luciferase reporter growth, 96 h | Potency, µM (highest dose often 28.7 µM), for inactives: at the highest dose activity change, negative = inhibition, most hits filed as inhibitors | hit rate 6.9% among 320,000 | AID 504834, 2011; note: potency is the fitted concentration of half-maximal effect; % is set by controls: 0 for no effect and ±100 for the full control effect
#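 Luminescence readout: decreased luciferase signal marks inhibited growth of reporter-expressing P. falciparum in infected red cells (2% hematocrit, 0.05% parasitemia final), exposed to compound two generations (96 h, 37 C, 5% CO2).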
# SARS PLpro yeast = qHTS of Yeast-based Assay for SARS-CoV PLP; S. cerevisiae expressing SARS-CoV PLpro, growth rescue; hit rate 0.19% among 330,000; Potency, µM (titrated, usually from 32.9 µM), for inactives: at the top dose activity, positive = growth rescue, actives largely listed as activators; AID 485353, 2010; calls by dose curve; note: potency is the fitted concentration of half-maximal effect; 0% is about no effect; nearly all actives have a fitted effect of over 55% in size
# Cycloheximide cs = Cycloheximide Counterscreen for Small Molecule Inhibitors of Shiga Toxin; AID 2314, 2010; hit rate 12% among 300,000; max response, %; cell reporter, cycloheximide protein synthesis inhibition counterscreen; in the data active = max response mostly above about 13%, no sharp cut-off; inactive = mostly below about 14%; note: read at 38.3 µM for the half of the compounds with a filed dose; 0% is about no effect
# Shiga inhibitor = A qHTS for Small Molecule Inhibitors of Shiga Toxin; Vero cells, Shiga toxin protein synthesis inhibition reporter; inhibition, % at 38.7 µM; hit rate 9.2% among 290,000; in the data active = inhibition mostly above about 28%, no sharp cut-off; inactive = mostly below about 43%; note: 0% is about no effect
# Pf growth 48h = Primary qHTS for delayed death inhibitors of the malarial parasite plastid, 48 hour incubation | P. falciparum luciferase growth in erythrocytes, 48 h | Potency, µM (top dose mostly 28.7 µM), for the others: top-dose activity change, negative = inhibition, hits mostly inhibitors | hit rate 5.9% among 310,000 | AID 504832, 2011; note: potency is the fitted concentration of half-maximal effect; % is set by controls: 0 for no effect and ±100 for the full control effect
#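 In quantitative HTS format, infected erythrocytes bearing luciferase-reporter parasites were treated for a single generation at 37 C. Luminescence after adding detection reagent served as the growth measure.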
# * = called active by the depositor; ? = inconclusive; . = not tested or not shown; [ ] = remark or other dose. In the library only some 21% were active in any assay of this set; here they are far more common. Unless noted, calls come from the whole dose curve; as a rule, active = well fitted inhibition curve with a large enough effect; inconclusive = small, poorly fitted or top-dose-only effect, or another doubt; inactive = no such curve, though single readings can be large or run the other way.
SMILES,NS1 inh,Pf growth 96h,SARS PLpro yeast,Cycloheximide cs,Shiga inhibitor,Pf growth 48h
OCCn1c(CSc2nc3ccccc3n2CCO)nc2ccccc21,6.4%,?,2.0%,-4.1,-18.5,-1.5%
COc1ccc(-c2cnn3c(N)c(S(=O)(=O)C(C)(C)C)cnc23)cc1,24.4%,31.4%,-6.6%,31.6*,40.3,43.3%
CCCCC(CC)CCC(CC(C)C)OS(=O)(=O)O (stereo not drawn),.,14.3%,.,.,.,-5.8%
Cc1cccc(C(=O)N/C(=C\c2ccco2)C(=O)N2CCCC2)c1,-2.6%,23.0%,6.8%,-3.4,-3.8,10.5%
COc1ccc(OC)c(C(=O)/C=C/c2cccnc2)c1,-12.2%,7.38µM*,-38.6%,-5.6,-5.0,?
COc1ccc(N=C2NN=C(c3c(C)[nH]c4ccccc34)CS2)cc1,?,?,5.2%,4.8,-5.6,?
C=CCn1c(=O)/c(=C2/Sc3cc(OC)ccc3N2C)s/c1=C1\C(=O)N(CC)C(=S)N1C,-1.1%,29.4%,-0.8%,21.2*,52.7*,-5.6%
CN1CCc2cc(Cl)c(O)cc2C(c2ccccc2)C1 (stereo not drawn),-3.8%,.,.,.,.,.
O=C(Nc1nc(-c2ccccn2)cs1)C1CC(=O)N(c2ccc3c(c2)OCCO3)C1 (stereo not drawn),0.8%,?,0.2%,24.5*,18.1,14.0%
COc1cc(OC)cc(C(=O)Nc2ccc(Cn3ccnc3)cc2)c1,9.2%,22.0%,-0.5%,15.1*,25.2,?
O=C(N=Nc1c(O)[nH]c2ccccc12)c1ccco1,-33.0%,?,-1.9%,45.1*,65.1*,279.6%
COc1cc(CC(=O)OCC(=O)NCC(C)C)cc(OC)c1OC,5.5%,30.1%,2.1%,-4.0,4.7,?
COc1cccc(C(=O)NCC2CCCN2S(=O)(=O)c2ccccc2)c1 (stereo not drawn),.,11.7µM*,4.1%,.,.,?
NS(=O)(=O)c1cc(Cl)c(NC(=O)COC(=O)c2ccccn2)c(Cl)c1,.,-28.0%,9.3%,.,.,-18.9%
C=CCN1C(=O)/C(=C2/Sc3ccc(OC)cc3N2C)SC1=Nc1ccccc1,4.9%,-54.9%[1.15 µM],0.3%,9.9,-1.1,18.6%
O=C(O)Cc1ccc(NC(=O)Nc2cccc(Cl)c2)cc1,4.3%,70.7%,0.3%,-3.3,-8.8,2.8%
COc1ccc(-c2nnc3n2N=C(c2ccccc2OC)CS3)c(OC)c1,.,.,.,-2.0,-9.6,.
COC(=O)C1C(=O)C2=C(CC1C)NC(C)=C(C(=O)OCCOc1ccccc1)C2c1ccc(C)o1 (stereo not drawn),9.4%,.,3.7%,-3.2,13.6,0.0%
Cc1ccc(NC(=O)CN(C)C(=O)CNC(=O)c2sc3ccccc3c2Cl)cc1,.,22.0%,.,.,.,13.7%
O=C(NC(=O)c1ccccc1)NC1(C(F)(F)F)OCCO1,0.4%,28.1%,-0.1%,48.1*,84.3*,.
Oc1cccc[c]1[Hg][Cl],.,1.07µM*,.,.,.,1.07µM*
Cc1ccc(C(=O)CC(=O)c2ccccc2C)c(O)c1,-10.3%,?,1.2%,20.3*,39.0,?
Cc1nc(CSc2ccc(Br)cc2)cs1,0.4%,57.5%,0.2%,23.4*,49.2*,43.1%
COc1cccc(CN(C)CC(=O)Nc2cccc(C(F)(F)F)c2)c1OC,.,?,-0.4%,5.0,-6.7,?
Cc1nnc(N/N=C/c2c(Cl)cccc2Cl)n1N,-5.5%,-1.0%,-2.1%,12.4,39.3,-22.6%
SMILES,NS1 inh,Pf growth 96h,SARS PLpro yeast,Cycloheximide cs,Shiga inhibitor,Pf growth 48h
Cc1cc(C)c2nc(SCC(=O)NCC3CCCO3)c(C#N)cc2c1 (stereo not drawn),0.9%,-2.6%,0.6%,7.1,9.3,51.5%
O=C(CSc1nncs1)Nc1ccc2c(c1)OCO2,.,-28.7%,0.0%,25.0*,54.2,43.7%
COc1ccc(-c2nn(-c3ccccc3)cc2C(=O)Nc2nccs2)cc1,11.7%,12.5%,?,-2.5,-12.8,?
N#Cc1ccc(OCC(=O)OCC(=O)NC2CC2)cc1,.,.,-5.7%,.,.,.
O=C1C2CC=C(Cl)CC2C(=O)N1CCC[n+]1cccc2ccccc21 (stereo not drawn),4.5%,?,-7.1%,-4.4,-7.4,9.28µM*
CCn1c(=O)n(CC)c2cc([N+](=O)[O-])c(N3CCNCC3)cc21,.,5.86µM*,-0.4%,4.7,7.5,-18.1%
N#CC1=C(N)S[C@H](C(=O)C23CC4CC(CC(C4)C2)C3)[C@H]1c1ccncc1,-46.6%,4.65µM*,-6.5%,-2.0,-4.9,10.4µM*
O=C(c1cc(-c2ccccc2)n[nH]1)N1CCN(S(=O)(=O)c2ccccc2)CC1,6.8%,?,5.3%,-2.4,14.4,3.7µM*
COc1ccc(C(=O)/C=C/Nc2cc(C)ccn2)cc1,-70.8%,-50.4%,-2.5%,28.8*,37.7,82.2%
COc1cc2c(cc1OC)-c1cc(Nc3ccc(C)cc3)nc(=O)n1CC2,2.7%,?,0.3%,8.8,-2.0,?
Clc1ccc(-c2cc(CN3CCCCC3)no2)cc1Cl,1.8%,23.0%,-0.2%,34.0*,62.0*,23.8%
Cc1cc(N)n(-c2nc(-c3cccnc3)nc3ccccc23)n1,16.4%,335.6%,0.7%,33.1*,64.4*,?
Nc1cc(N2CCNCC2)c([N+](=O)[O-])cc1Cl,-7.4%,31.6%,-11.1%,-1.0,-7.1,-3.3%
COC(=O)C1=C[C@@H](C(=O)OC)C2C3=C(C(=O)[C@@]2(C)NC(=O)c2ccccc2)[C@H](C)n2c(=O)n(-c4ccccc4)c(=O)n2[C@@H]3C1 (stereo partly drawn),.,.,.,-3.4,-1.8,.
CCn1c(O)c(N=NC(=O)CNC(=O)c2ccco2)c2ccccc21,5.6%,43.7%,1.0%,-3.5,-10.6,-1.1%
COc1cc(OC)c(N(C)S(=O)(=O)c2cccc(C(=O)OCC(=O)c3c[nH]c4ccccc34)c2)cc1Cl,?,?,3.5%,-4.0,19.0,1.85µM*
CC(=O)c1cccc(NC(=O)CCC(=O)Oc2ccc(C)cc2)c1,1.8%,28.3%,0.3%,-1.6,-3.2,28.0%
Cc1ccccc1CNC(=O)C(=O)NCCC1CCCCN1S(=O)(=O)c1ccccc1 (stereo not drawn),.,?,4.8%,.,.,13.1µM*
COc1cc(-c2c(C#N)c(N)nc3c2CCCC3)ccc1O,-1.4%,.,5.2%,-2.5,-5.8,-37.3%
O=[N+]([O-])c1cccc(-c2cc3cccc[n+]3cc2-c2cccc([N+](=O)[O-])c2)c1,12.4%,0.165µM*,-4.2%,-2.9,-7.6,0.522µM*
COc1ccccc1CNC(=O)C1CCN(S(=O)(=O)c2ccc3c(c2)C(C)(C)C(=O)N3C)CC1,-40.4%,?,5.2%,-2.1,-1.6,?
CCc1ccc(OCC(=O)N/N=C(\C)c2ccc3c(c2)OCCO3)cc1,-14.6%,24.4%,-27.4%,13.0*,-10.2,-3.6%
